PubChem BioAssay (NCATS)
Records with an inconclusive call do not appear. Entries that show only a call come without a potency. Values without a mark were called inactive. Activity calls are given as the source filed them. Calls come from the whole dose curve; as a rule, active = well fitted curve in the direction sought with a large enough effect; inconclusive = small, poorly fitted or top-dose-only effect, or another doubt; inactive = no such curve, though single readings can be large; an effect the other way counts as inactive or inconclusive.

Tests used:
[1] = molecular target: Rap guanine nucleotide exchange factor 3 (Homo sapiens) (UniProt O95398); assay: Confirmatory qHTS for antagonist of cAMP-regulated guanine nucleotide exchange factor 3 (EPAC1) (AID 1645880); note: nearly all actives have a fitted effect of over 55% in size; note: potency is the fitted concentration of half-maximal effect
Sequence of Rap guanine nucleotide exchange factor 3 (Homo sapiens) (O95398 whole entry, looked up): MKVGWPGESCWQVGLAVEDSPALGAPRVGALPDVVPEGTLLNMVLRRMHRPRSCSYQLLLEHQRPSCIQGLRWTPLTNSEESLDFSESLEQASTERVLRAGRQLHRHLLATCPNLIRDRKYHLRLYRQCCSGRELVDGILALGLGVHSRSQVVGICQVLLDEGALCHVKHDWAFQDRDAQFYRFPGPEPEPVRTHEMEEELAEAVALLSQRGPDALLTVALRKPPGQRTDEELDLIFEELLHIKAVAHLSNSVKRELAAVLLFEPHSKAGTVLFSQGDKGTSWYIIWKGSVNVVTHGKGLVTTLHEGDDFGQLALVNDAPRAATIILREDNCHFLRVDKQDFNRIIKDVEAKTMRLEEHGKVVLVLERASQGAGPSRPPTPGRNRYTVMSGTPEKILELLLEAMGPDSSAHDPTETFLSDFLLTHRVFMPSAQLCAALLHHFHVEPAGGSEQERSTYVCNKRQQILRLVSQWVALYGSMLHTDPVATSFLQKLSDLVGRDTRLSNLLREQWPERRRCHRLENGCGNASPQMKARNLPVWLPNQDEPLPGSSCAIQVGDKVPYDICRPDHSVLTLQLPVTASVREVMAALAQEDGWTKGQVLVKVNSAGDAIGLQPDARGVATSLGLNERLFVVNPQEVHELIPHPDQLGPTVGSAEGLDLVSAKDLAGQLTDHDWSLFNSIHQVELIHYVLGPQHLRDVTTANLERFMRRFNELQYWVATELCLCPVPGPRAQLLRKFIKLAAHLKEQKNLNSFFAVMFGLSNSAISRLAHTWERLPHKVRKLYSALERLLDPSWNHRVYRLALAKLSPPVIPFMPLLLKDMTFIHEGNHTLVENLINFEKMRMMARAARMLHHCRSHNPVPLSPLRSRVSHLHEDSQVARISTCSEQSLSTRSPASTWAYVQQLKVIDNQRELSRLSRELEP
How it was run: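 Released BODIPY-GDP fluoresces less than Rap1-bound BODIPY-GDP; the signal is followed at 480/540 nm at 5-min intervals over 30 min, after 5 min at room temperature. Reactions contain 100 nM EPAC1, 250 nM RAP1B-BODIPY-GDP and 50 uM GDP; results are normalized to ATA and DMSO.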

[2] = molecular target: Rap guanine nucleotide exchange factor 3 (Homo sapiens) (UniProt O95398); assay: Confirmatory qHTS for agonist of cAMP-regulated guanine nucleotide exchange factor 3 (EPAC1) (AID 1645881); note: nearly all actives have a fitted effect of over 75% in size; note: potency is the fitted concentration of half-maximal effect;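 for activation: EPAC1 catalysed release of BODIPY-GDP from Rap1B seen as fluorescence loss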
[3] = molecular target: Rap guanine nucleotide exchange factor 4 (Homo sapiens) (UniProt Q8WZA2); assay: Confirmatory qHTS for agonist of cAMP-regulated guanine nucleotide exchange factor 4 (EPAC2) (AID 1645884);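 note: nucleotide exchange releases bodipy-GDP from Rap1 and this lowers its fluorescence; nearly all actives have a fitted effect of over 65% in size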
Sequence of Rap guanine nucleotide exchange factor 4 (Homo sapiens) (Q8WZA2 whole entry, looked up): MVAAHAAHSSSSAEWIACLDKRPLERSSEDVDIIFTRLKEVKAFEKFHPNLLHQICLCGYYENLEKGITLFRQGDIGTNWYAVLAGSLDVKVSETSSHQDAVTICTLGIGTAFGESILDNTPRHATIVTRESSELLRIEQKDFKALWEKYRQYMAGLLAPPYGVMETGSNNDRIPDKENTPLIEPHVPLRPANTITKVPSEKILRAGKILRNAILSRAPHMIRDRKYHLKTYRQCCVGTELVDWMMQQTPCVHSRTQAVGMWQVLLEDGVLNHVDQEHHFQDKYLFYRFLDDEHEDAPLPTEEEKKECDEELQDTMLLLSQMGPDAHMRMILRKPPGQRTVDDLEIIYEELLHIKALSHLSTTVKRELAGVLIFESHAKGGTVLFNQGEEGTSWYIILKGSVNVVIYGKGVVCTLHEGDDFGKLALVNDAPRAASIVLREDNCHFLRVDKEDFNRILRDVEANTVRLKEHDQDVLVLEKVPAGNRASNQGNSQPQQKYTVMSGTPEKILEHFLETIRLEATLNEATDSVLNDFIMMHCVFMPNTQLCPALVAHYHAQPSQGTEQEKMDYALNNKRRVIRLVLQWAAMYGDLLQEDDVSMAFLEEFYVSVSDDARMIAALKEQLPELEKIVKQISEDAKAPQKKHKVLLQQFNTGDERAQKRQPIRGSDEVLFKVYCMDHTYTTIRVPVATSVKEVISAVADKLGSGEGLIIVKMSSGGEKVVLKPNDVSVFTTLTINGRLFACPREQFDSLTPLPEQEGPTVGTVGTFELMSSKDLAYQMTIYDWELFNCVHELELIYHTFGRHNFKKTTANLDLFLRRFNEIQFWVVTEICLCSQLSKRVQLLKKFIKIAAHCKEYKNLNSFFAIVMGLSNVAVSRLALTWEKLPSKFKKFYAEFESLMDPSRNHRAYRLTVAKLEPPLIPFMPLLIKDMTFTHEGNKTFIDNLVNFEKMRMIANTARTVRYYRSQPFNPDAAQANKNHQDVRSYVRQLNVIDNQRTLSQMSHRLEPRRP

[4] = molecular target: Rap guanine nucleotide exchange factor 4 (Homo sapiens) (UniProt Q8WZA2); assay: Confirmatory qHTS for antagonist of cAMP-regulated guanine nucleotide exchange factor 4 (EPAC2) (AID 1645885); note: nearly all actives have a fitted effect of over 25% in size; note: potency is the fitted concentration of half-maximal effect
[5] = molecular target: Rap guanine nucleotide exchange factor 3 (Homo sapiens) (UniProt O95398); assay: Counterscreen qHTS for antagonist of cAMP-regulated guanine nucleotide exchange factor 3 (EPAC1) (AID 1645888)
How it was run: (§1)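 Measured: fluorescence of BODIPY-GDP bound to Rap1B, which falls as exchange proceeds. Conditions include 50 uM competing GDP, 5 and 30 min reads, and a later cAMP challenge for antagonist detection.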

[6] = molecular target: Rap guanine nucleotide exchange factor 3 (Homo sapiens) (UniProt O95398); assay: Counterscreen qHTS for agonist of cAMP-regulated guanine nucleotide exchange factor 3 (EPAC1) (AID 1645889); note: nearly all actives have a fitted effect of over 40% in size; note: potency is the fitted concentration of half-maximal effect
How it was run: as §1

Row | SMILES | Potency [1] | Potency [2] | Potency [3] | Potency [4] | Potency [5] | Potency [6] | activation [3] | activity change, negative = inhibition [5] | activation [6] | outcome [4]
1 | CC1(C(=O)NS(=O)(=O)c2ccc(Cl)s2)CCN1C(=O)C1(c2ccccc2)CCCC1 (stereo unspecified) | 37.9 µM (active) | inactive | inactive | 8.49 µM (active) | inactive | inactive |  |  |  | 
2 | CCc1cccc2cc3c(N)c(C(=O)Nc4ccc(S(=O)(=O)N5CCCC5)cc4)sc3nc12 | 75.7 µM (active) | inactive | inactive | 67.5 µM (active) | inactive | inactive |  |  |  | 
3 | CCC(NS(=O)(=O)c1ccc2c(c1)NC(=O)C(C)C(=O)N2)c1cccs1 (stereo unspecified) | inactive | inactive | inactive | inactive | inactive | inactive |  |  |  | 
4 | Cc1ccc(C2=NOC(=O)/C2=C\c2ccc(C)o2)cc1 | 75.7 µM (active) | inactive | inactive | inactive | inactive | inactive |  |  |  | 
5 | CC(C)CC1C(=O)N(Cc2cn(CCC3OCCCO3)nn2)CCS(=O)(=O)N1Cc1ccc(-c2ccccc2)cc1 (stereo unspecified) | inactive | inactive | inactive | inactive | inactive | inactive |  |  |  | 
6 | CCCCNC(=O)NC12CC3CC(CC(C3)C1)C2 | inactive | inactive | inactive | inactive | inactive | inactive |  |  |  | 
7 | Cc1nn(-c2ccccc2)c(Cl)c1/C=C1\SC(=S)NC1=O | 12 µM (active) | inactive | inactive | inactive | inactive | inactive |  |  |  | 
8 | COc1ccc(CNC(=O)c2cc(=O)c3cc(C)ccc3o2)cc1 | inactive | inactive | inactive | inactive | inactive | inactive |  |  |  | 
9 | CC(=O)C1=C(O)C(=O)N(c2cccc(Br)c2)C1c1ccc(Br)cc1 (stereo unspecified) | 37.9 µM (active) | inactive | inactive | inactive | inactive | inactive |  |  |  | 
10 | O=C(O)CCCCCN1C(=O)/C(=C/c2cn(-c3ccccc3)nc2-c2cccs2)SC1=S | inactive | 79.4 µM (active) |  | inactive |  | 14.1 µM (active) | 17.7% [at 17.1 µM, percent relative to cAMP agonist control] | 39% [at 30.8 µM] |  | 
11 | CC1C/C(=C/c2cccn2C)C(=O)/C(=C/c2cccn2C)C1 (stereo unspecified) | 16.9 µM (active) | inactive | inactive | inactive | inactive | 79.4 µM (active) |  |  |  | 
12 | O=CN1N=C(c2ccccc2)CC1c1ccc(Cl)cc1 (stereo unspecified) | inactive | inactive | inactive | inactive | inactive | inactive |  |  |  | 
13 | CC1CCN(C(=O)CSc2nnc(CN3CCOCC3)n2-c2ccccc2)CC1 | inactive | inactive | inactive | inactive | inactive | inactive |  |  |  | 
14 | CCOc1ccc(Oc2ccccc2NC(=O)CN2C(=O)NC3(CCCC3)C2=O)cc1 | inactive | inactive |  | inactive |  |  | -25.9% [at 17.1 µM, percent relative to cAMP agonist control] | -5.88% [at 30.8 µM] | 10.7% [at 30.8 µM] | 
15 | CCn1c2ccccc2c2nnc(SCC(=O)N(C)C3CCS(=O)(=O)C3)nc21 (stereo unspecified) | inactive | inactive |  | inactive |  |  | 3.11% [at 17.1 µM, percent relative to cAMP agonist control] | 5.48% [at 30.8 µM] | 4.22% [at 30.8 µM] | 
16 | COc1cc(/C=C2/C(=O)NN(c3ccc(C)c(Cl)c3)C2=O)cc([N+](=O)[O-])c1O | 8.49 µM (active) | inactive | inactive | inactive | inactive | inactive |  |  |  | 
17 | Cc1ccc(/C=C/C(=O)Nc2ccc(S(=O)(=O)Nc3cc(C)nc(C)n3)cc2)cc1 | inactive | inactive | inactive | inactive | inactive | inactive |  |  |  | 
18 | O=C(COC(=O)c1ccc(O)cc1O)Nc1nnc(-c2ccccc2)o1 | inactive | inactive | inactive | 84.9 µM (active) | inactive | inactive |  |  |  | 
19 | COc1ccc(N2CCN(C(=O)CSc3ncn[nH]3)CC2)cc1 | inactive | inactive | inactive | inactive | inactive | inactive |  |  |  | 
20 | Cc1ccn2cc(CNC(=O)c3cccs3)nc2c1 | inactive | inactive | inactive | inactive | inactive | inactive |  |  |  | 
21 | O=C(Nc1nncs1)c1ccccc1NS(=O)(=O)c1cccs1 | inactive | inactive | inactive | inactive | inactive | inactive |  |  |  | 

Row | SMILES | Potency [1] | Potency [2] | Potency [3] | Potency [4] | Potency [5] | Potency [6] | activation [3] | activity change, negative = inhibition [5] | activation [6] | outcome [4]
22 | COc1ccc(-c2cc(C(F)(F)F)nc(SCC(=O)NCCc3ccccc3)n2)cc1OC | inactive | inactive | inactive | inactive | inactive | inactive |  |  |  | 
23 | CCOc1cc(/C=N/Nc2ccc(S(=O)(=O)Nc3ccccc3C(=O)O)cc2[N+](=O)[O-])cc(Cl)c1O | 33.8 µM (active) | inactive | inactive | inactive | inactive | inactive |  |  |  | 
24 | O=C(NS(=O)(=O)c1ccc2ccc(S(=O)(=O)NCCSc3ccccc3)cc2c1)c1cccc2ccccc12 | 42.6 µM (active) | inactive | inactive | 67.5 µM (active) | inactive | inactive |  |  |  | 
25 | O=C(COc1ccccc1Br)NCCC1=CCCCC1 | inactive | inactive |  | inactive |  |  | 11.2% [at 17.1 µM, percent relative to cAMP agonist control] | -17.9% [at 30.8 µM] | 20.5% [at 30.8 µM] | 
26 | Cc1ccc(C)c(NC(=O)CN(C)C(=O)c2cccc(S(=O)(=O)N3CCCC3)c2)c1 | inactive | inactive | inactive | inactive | inactive | inactive |  |  |  | 
27 | COc1ccc(C(=O)Nc2cccc(/C=C(\CCC(=O)O)c3nc4ccccc4s3)c2)cc1 | 21.3 µM (active) | inactive | inactive | inactive | inactive | inactive |  |  |  | 
28 | Cc1cccc(NC(=S)NC(=O)c2oc3ccccc3c2C)n1 | inactive | inactive | inactive | inactive | inactive | inactive |  |  |  | 
29 | O=C1/C(=C/c2ccc(F)cc2)SC(=S)N1NS(=O)(=O)c1ccccc1 | 16.9 µM (active) | inactive | inactive | inactive | inactive | inactive |  |  |  | 
30 | CCOC(=O)c1oc2ccccc2c1CN1CCN(C(=O)c2ccccc2)CC1 | inactive | inactive | inactive | inactive | inactive | inactive |  |  |  | 
31 | O=C(OCc1c(-c2ccccc2)ncc2ccccc12)c1ccco1 | inactive | inactive | inactive | inactive | inactive | inactive |  |  |  | 
32 | O=C(CN(c1ccc(Cl)c(C(F)(F)F)c1)S(=O)(=O)c1ccccc1)N1CCc2ccccc2C1 | inactive | inactive | inactive | inactive | inactive | inactive |  |  |  | 
33 | Cc1ccc(CNC(=O)C(=O)NCCC2CCCCN2S(=O)(=O)c2cccs2)cc1 (stereo unspecified) | inactive | inactive |  | inactive |  |  | -1.43% [at 17.1 µM, percent relative to cAMP agonist control] | -26.3% [at 30.8 µM] | 20.6% [at 30.8 µM] | 
34 | Cc1cc2nc3c(=O)n(CCc4ccccc4)c(=O)[nH]c3nc2cc1N | 12.6 µM (active) | inactive |  | inactive |  |  | 3.45% [at 17.1 µM, percent relative to cAMP agonist control] | -6.16% [at 30.8 µM] | 15.2% [at 30.8 µM] | 
35 | CC(C)CC(C(=O)NC1CCCCC1)N(Cc1ccccc1)C(=O)c1snc(C(N)=O)c1N (stereo unspecified) | inactive | inactive |  | inactive |  |  | 1.37% [at 17.1 µM, percent relative to cAMP agonist control] | -17.8% [at 30.8 µM] | 19% [at 30.8 µM] | 
36 | COc1ccccc1Cc1nc2ccccc2nc1SCC(=O)Nc1ccccc1C(F)(F)F | inactive | inactive | inactive |  | inactive | inactive |  |  |  | inactive [at 12.7 µM]
37 | CN(C)CCCN(C(=O)COc1ccc(Cl)cc1)c1nc2cc3c(cc2s1)OCCO3 | inactive | inactive | inactive | inactive | inactive | inactive |  |  |  | 
38 | Cc1cc(C)c2nc(C)cc(Nc3ccc(C(=O)NCCO)cc3)c2c1 | inactive | inactive | inactive | inactive | inactive | inactive |  |  |  | 
39 | CN(Cc1ccccc1N1CCCC1)C(=O)c1cc2ccccc2o1 | inactive | inactive |  | inactive |  |  | 4.19% [at 17.1 µM, percent relative to cAMP agonist control] | -10.5% [at 30.8 µM] | 17.8% [at 30.8 µM] | 
40 | CCCC1CC(c2csc(N)n2)CCO1 (stereo unspecified) | inactive | inactive | inactive | inactive | inactive | inactive |  |  |  | 
41 | N#Cc1c(-c2ccccc2)nc(SCc2cccc(C(F)(F)F)c2)[nH]c1=O | 26.9 µM (active) | inactive | inactive | 75.7 µM (active) | inactive | inactive |  |  |  | 
